# In ChEMBL document CHEMBL3988442, “University of Dundee, Small-Polar-MMV Screening Library” (2021):
# Among all 48,000 compounds or so, about 13,000 (27%) showed an effect of 50% or more. Some of the results follow.
# Tested on: Wolbachia pipientis
# Experiment: Anti-Wolbachia Cell-Based Screen
# Assay type: functional
# Parameters: scale not given: in the data most compounds retested in dose-response had high values
# Settings: 5 µM
row,Compound,Percent Effect [%]
1,CCOc1cccc(CNc2cncc(-n3cccn3)n2)c1,10.28
2,Cc1nc(S(=O)(=O)NCCC(=O)NCc2ccsc2)cn1C,-10.44
3,CCCn1ccc(C(=O)N2CCOC(c3nc(-c4cccs4)no3)C2)n1 (centres undefined),4.055
4,CCCNC(=O)CCC(=O)Nc1ccc(-n2cncn2)c(F)c1,-8.923
5,Cc1cc(C)nc(N2CCN(Cc3cc4n(n3)CCNC4)CC2)n1,3.043
6,CC(C)N1C(=O)CC(NC(=O)c2cc(Cl)sc2Cl)C1=O (centres undefined),-12.95
7,Cc1nn(C)c(C)c1C1COCCN1C(=O)CSC(C)(C)C (centres undefined),-11.83
8,Nc1nc(CCNc2ncnc3c2CCN(C(=O)C2CC2)C3)cs1,-7.691
9,CCN(C)c1ncnc2c1CCN(c1ccc(C)nn1)CC2,88.89
10,CC(=O)N1CCC(C)(c2nc(C)no2)CC1,134.3
11,CC(C)n1cnnc1Cn1c(=O)ccc2ccccc21,-18.72
12,NC(=O)CC1CCCN(c2cncc(SCc3ccccc3)n2)C1 (centres undefined),107.6
13,COCc1n[nH]c2c1CN(C(=O)c1ccncc1)C2.O=C(O)C(F)(F)F,-2.458
14,CN(C)S(=O)(=O)c1ccc(CN2CCCC2c2ccsc2)o1 (centres undefined),153.1
15,Cc1cccc(CC(=O)N2CCCCC2CN)c1.Cl (centres undefined),-0.4794
16,CCNc1ncc(C(=O)N2CCC(c3ccccc3C(=O)O)C2)cn1 (centres undefined),-1.411
17,CC(C)Oc1ncccc1CNC(=O)NC1CCOc2ccccc21 (centres undefined),99.58
18,O=C(C1CCOC1)N1CCc2ncnc(NC3CCC3)c2CC1 (centres undefined),-0.188
19,c1cnn(CCC2CCCCN2Cc2cnc(C3CCCCC3)nc2)c1 (centres undefined),-23.18
20,Cc1csc(CN2CC[C@H]3O[C@H](C(=O)Nc4cccnc4)CC[C@H]32)n1.O=C(O)C(F)(F)F.O=C(O)C(F)(F)F,273.2
21,CCc1nccn1C1CCCN(C(=O)c2csc(C3CC3)n2)C1 (centres undefined),96.06
22,Cn1ccnc1-c1nccn1C[C@@H]1CCCN2CCCC[C@H]12,-12.88
23,COc1ccc(N(Cc2ccco2)C(=O)C2CCCO2)cc1F (centres undefined),12.44
24,CC(C)c1nc2n(n1)CC(Nc1ncnc3ccccc13)CC2 (centres undefined),-42.74
25,CSc1ncc(C(=O)N2C[C@H]3CC[C@@H]2CN(Cc2ccccc2)C3)cn1,-11.56

row,Compound,Percent Effect [%]
1,O=C(CCc1ccccc1)N1C[C@@H]2CN(Cc3ccoc3)CCO[C@@H]2C1.O=C(O)C(F)(F)F,22.25
2,CN1CCN(Cc2cccnc2)C(=O)C12CCN(CC1CCOC1)CC2.O=C(O)C(F)(F)F.O=C(O)C(F)(F)F.O=C(O)C(F)(F)F (centres undefined),-19.27
3,CC(=O)NCC(=O)N1CCn2cc(CN(C)Cc3ccco3)nc2C1.O=C(O)C(F)(F)F,-4.865
4,CSCCC(O)C(=O)N1CCC(OCc2cccnc2)CC1 (centres undefined),-3.942
5,O=C(CCO)N1CCOC2(CCCN(C(=O)c3ccco3)C2)C1 (centres undefined),-2.214
6,COC(=O)c1ccc(N2CCN(CCN3CCOCC3)C(C)C2)cc1 (centres undefined),-3.012
7,O=C(NCC(F)(F)F)NC1CCCc2c1cnn2CCO (centres undefined),2.681
8,CCN(CC1CCOC1)C(=O)c1ccccc1N1CCOCC1 (centres undefined),5.823
9,Cc1noc(C)c1CCCNC(=O)C1CCN(C(=O)C2CC2)CC1,11.33
10,COc1cnc(C2(O)CCN(C(=O)c3ccco3)CC2)c(OC)n1,113.8
11,Cc1ccc(N2CCC3(CCN(Cc4csc(C)n4)CC3)CC2)nn1,-10.89
12,Cn1c2c(ccc1=O)CC(Nc1ncc(F)cn1)CC2.O=C(O)C(F)(F)F (centres undefined),-3.561
13,COCCN1CCC2(CC1)CC(c1ccccc1)C(=O)N2C (centres undefined),-11.58
14,Cc1cccc(CO[C@@H]2CO[C@@]3(CCN(S(=O)(=O)N(C)C)C3)C2)n1.O=C(O)C(F)(F)F,0.8682
15,O=C(c1ccc(Cl)s1)N1CCCn2nc(CN3CC[C@H](F)C3)cc2C1,0.8139
16,Fc1ccc(Cc2cccc(C3CCN(C4CCOCC4)CC3)n2)cc1,122.8
17,CCN(C)CC(=O)N1CCN(Cc2ccccc2)[C@@H]2CS(=O)(=O)C[C@@H]21,-19.14
18,O=C(NCCNc1ncccn1)N1CC=C(c2ccccc2)CC1,13.59
19,CC(C)NC(=O)CCNC(=O)c1c(Br)c2ccccc2n1C,2.193
20,CNC[C@H]1CC[C@H](c2cc(CN(C)S(=O)(=O)N(C)C)n(C)n2)CC1.Cl,79.31
21,O=C(O)C(F)(F)F.c1coc(CN2CCO[C@H]3[C@@H](OCC4CC4)CC[C@@H]32)c1,73.75
22,CCn1nc(C)c2ccn(CC(=O)NC(C)C)c(=O)c21,83.24
23,O=C(NCc1ccco1)c1ccc(N2CCOCC2)cc1,-7.738
24,CSCC(C)(O)CNC(=O)c1cc(F)ccc1Br (centres undefined),-2.784
